# Most compounds without a hit are left out; they make up all but 4.8% or so of the library.
# ATXN2 expr inh: ATXN2 expression inhibition. HEK-293 ATXN2-luciferase reporter, luminescence, 24 h. Potency, µM (doses to about 57 µM), for inactives: at the top dose activity change, negative = inhibition, hits mostly inhibitors. actives 0.72% (n = 360,000). AID 1745845; note: potency is the fitted concentration of half-maximal effect; % is set by controls: 0 for no effect and ±100 for the full control effect; nearly all actives have a fitted effect of over 55% in size
#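 ATXN2-luciferase reporter cells (luciferase flanked by upstream and downstream ATXN2 gene portions) were treated 24 h at 37 °C with compounds at up to 57 uM. SteadyGlo luminescence gave expression; GF-AFC fluorescence gave viability.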
# HepG2 viability: counter-screen for TGF-b inhibitors: cytotoxicity in HepG2 cells; HepG2 CAGA-GFP viability, ATP luminescence, 18 h; Potency, µM (highest dose often 46.1 µM), for inactives: at the highest dose activity change, negative = cytotoxicity, actives largely listed as cytotoxic; actives 0.76% (n = 410,000); note: potency is the fitted concentration of half-maximal effect
#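 CellTiter-Glo luminescence gave cytotoxicity after 18 hours at 37 degrees C. The cells were HepG2 CAGA-GFP in 1% FBS DMEM, stimulated with 500 pg/mL TGF-beta after compound addition. %Activity was normalised to no-cell wells (complete cell-killing) and DMSO (no toxicity), and curves were fitted and classified.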
# S2 tox: viability counter-screen for ATXN expression inhibitors | S2 cells (HEK-293 line with an ATXN2-luciferase reporter) viability, CellTiter-Fluor protease fluorescence, 24 h | AID 651635 | Potency, µM (titrated, usually from 56.7 µM), actives largely listed as cytotoxic | actives 0.49% (n = 400,000); note: potency is the fitted concentration of half-maximal effect; nearly all actives have a fitted effect of over 40% in size
# D3 antag: D3 dopamine receptor (human) antagonism | max response, negative = inhibition, % | P35462 | D3R cells, DiscoveRx beta-arrestin luminescence, antagonist mode; hits give low values | actives 2.5% (n = 360,000); in the data active = max response below about -50%; inconclusive = no clear call, values can overlap the other calls; note: % is set by controls: 0 for no effect and ±100 for the full control effect
# Target sequence (P35462 whole entry, looked up): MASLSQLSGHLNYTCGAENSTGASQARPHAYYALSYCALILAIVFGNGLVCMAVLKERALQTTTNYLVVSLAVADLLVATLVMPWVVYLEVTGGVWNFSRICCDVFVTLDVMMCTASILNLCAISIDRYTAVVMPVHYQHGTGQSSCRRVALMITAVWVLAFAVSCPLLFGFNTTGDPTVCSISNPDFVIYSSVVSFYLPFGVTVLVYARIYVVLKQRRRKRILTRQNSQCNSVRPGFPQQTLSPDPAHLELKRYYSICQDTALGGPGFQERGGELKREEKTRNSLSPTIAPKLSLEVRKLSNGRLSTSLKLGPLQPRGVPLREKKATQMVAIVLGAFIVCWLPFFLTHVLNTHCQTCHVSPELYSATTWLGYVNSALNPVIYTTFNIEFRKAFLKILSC
#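 Cells plated overnight at 1500 cells/well, then exposed to library compounds with dopamine controls for 90 minutes at 37 degrees C. DiscoveRx reagent added for 30–60 minutes at room temperature; luminescence read, quantitative HTS format.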
# TGFb SMAD3 inh: blocks TGF-b signaling; AID 588855; actives 1.2% (n = 410,000); HepG2 CAGA-GFP TGF-b/SMAD3 reporter, GFP fluorescence, 18 h; TGF-beta stimulated, 500 pg/mL final; Potency, µM (doses to about 46.1 µM), inactives show at the top dose activity, negative = inhibition, actives largely listed as inhibitors; note: potency is the fitted concentration of half-maximal effect; % is set by controls: 0 for no effect and ±100 for the full control effect; nearly all actives have a fitted effect of over 65% in size
#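 HEPG2 CAGA-GFP reporter cells (1000/well, DMEM with 1% FBS) received compounds, then recombinant TGF-beta at 500 pg/mL final for 18 hours at 37 degrees C. Per-cell GFP summed per well was normalised to unstimulated and stimulated DMSO controls before curve fitting.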
# D3 ag: activates the human D3 dopamine receptor; D3R DiscoveRx beta-arrestin cells, luminescence, 90 min; actives 0.58% (n = 410,000); P35462; max activation, %; in the data active = max activation above about 30%; note: 0% is about no effect
#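 Cells at 1500/well, incubated overnight, then treated with pinned compounds (dopamine as control) for 90 min at 37 degrees C. DiscoveRx reagent added for 30 - 60 minutes at room temperature; luminescence read.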
# The depositor's hits bear a star; i = inactive; ? = inconclusive; nt = no result given; [ ] = another dose, or the depositor's remark. Unless noted, calls come from the whole dose curve; as a rule, active = well fitted curve in the direction sought with a large enough effect; inconclusive = small, poorly fitted or top-dose-only effect, or another doubt; inactive = no such curve, though single readings can be large; an effect the other way counts as inactive or inconclusive.
SMILES,ATXN2 expr inh,HepG2 viability,S2 tox,D3 antag,TGFb SMAD3 inh,D3 ag
CCN(CC)CCNC(=O)c1cc2c(-c3ccc(Cl)cc3)nn(C)c2s1,28µM*,-65%,nt,?,11µM*,-16
Cc1cccc(NC(=O)C(Cc2ccccc2)n2cccc2)c1C (configuration not stated),nt,-16%,nt,nt,-2%,-5
Cc1nc(NCCc2ccc(S(N)(=O)=O)cc2)c2c3c(sc2n1)CCC3,-15%,-35%,i,41,-22%,35*
CCOC(=O)C1CCCN(c2nc3c(S(=O)(=O)c4ccc(C)c(C)c4)nnn3c3ccc(Cl)cc23)C1 (configuration not stated),1%,6%,i,nt,-2%,2
COC(=O)c1ccccc1-c1cc(C)cc2c1OC(CNC(=O)c1cc(C)on1)C2 (configuration not stated),nt,nt,i,nt,nt,nt
O=C1Nc2ccc(Br)cc2C12NNc1ccccc1O2 (configuration not stated),?,-105%,25µM*,-6,-10%,0
CN(C)c1ccc(/C=C/c2ccnc3c(O)ccc(O)c23)cc1,nt,-10%,nt,nt,-5%,nt
O=C(/C=C/c1cccc2ccccc12)c1ccncc1,?,11µM*,i,4,11µM*,2
COc1ccc(C(=O)OC2=C(C(=O)c3ccccc3)N(C)S(=O)(=O)c3ccccc32)cc1OC,-4%,-24%,i,nt,0%,-22
COc1ccc(C)cc1NC(=O)N1CCC(CN2CCOCC2)CC1,nt,-2%,nt,nt,3%,9
COc1cc2c(cc1OC)C1(CCCC1)CNC2c1cccc([N+](=O)[O-])c1 (configuration not stated),-26%,0%,i,-77*,2%,-35
O=C(NNC(=O)C1CCN(Cc2cccc(F)c2)CC1)c1cccc(Cl)c1,?,-3%,i,-10,1%,-20
CCCCC(CC)COC(=O)C(C#N)=C(c1ccccc1)c1ccccc1 (configuration not stated),-8%,-7%,i,-74*,1%,-93
O=C1Cc2ccccc2Sc2c(OCCN3CCCCC3)cccc21,-19%,-22%,?,-65*,1%,-31
Cc1cc(C)n(-c2nc(C)c(C)c(=O)n2CC(=O)Nc2ccc(Cl)c(Cl)c2)n1,nt,3%,nt,nt,22%,-10
O=C(CCC1N=C2c3ccccc3N=C(SCC(=O)Nc3ccccc3F)N2C1=O)NCc1ccco1 (configuration not stated),14%,9%,i,nt,1%,9
O=C(NCCc1nnc2n1CCN(Cc1ccc(F)c(F)c1)CC2)c1ccoc1,nt,nt,i,nt,nt,nt
CC(C)(C)n1nnnc1C(C1CC1)N1CCN(C/C=C/c2ccccc2)CC1 (configuration not stated),3%,2%,?,?,-11%,-2
Cc1ccc(S(=O)(=O)NCc2ccc(C(=O)NCCN(Cc3ccccc3)C(C)C)cc2)cc1,-31%,-11%,i,-79*,?,-19
COc1ccc(C2=Nn3c(nnc3-c3ccccc3C(F)(F)F)SC2)cc1OC1CCOC1 (configuration not stated),-28%,18%,i,nt,12%,nt
CCC1CSC(Nc2ccc(C(=O)/C=C/c3ccc(OC)c(OC)c3)cc2)=N1 (configuration not stated),?,-13%,nt,-5,?,-3
CC12CCC=CC1C(c1cccc(Br)c1)N(Cc1ccccc1)C2=O (configuration not stated),nt,-91%,nt,nt,13µM*,nt
Cc1ccc(CN2CCN(c3ncccn3)CC2)o1,-1%,2%,i,-54*,-2%,-8
COc1cccc(CNC(=O)c2ccc3c(c2)nc2n3CCOC2)c1OC,nt,-2%,nt,nt,-1%,6
COC(=O)c1ccc(CNC(=O)CNc2cc(C(F)(F)F)ccc2N2CCOCC2)cc1,-11%,-4%,i,-57*,-6%,-9
Cc1cccc(/C=N/NC(=O)c2cccc([N+](=O)[O-])c2)n1,-18%,-4%,i,-50*,-10%,-23

# Bioassay records as filed in PubChem.
